Results taken from PubChem BioAssay (NCI).
About 83,000 compounds went through this panel and 20% of them were active in at least one assay; those are over-represented in the sample as a whole.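 Cells were grown in 96-well plates and exposed to the test compound at a single concentration for 48 hours; results are reported as percent growth, with values below 10 considered active.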 Calls of active or inactive are those of the source.

system: SK-OV-3 ovarian; experiment: NCI-60 one-dose screen, 48 h (100 = growth as untreated, 0 = no growth, -100 = all killed); settings: 10 µM unless noted

Compound | growth
CC(C)(C)c1nn(-c2ccccc2)c2c1CC1(CN2Cc2ccc3c(c2)OCO3)C(=O)c2ccccc2C1=O | 115% (inactive)
COc1ccc(-c2cc(-c3ccc(N(C)C)cc3)nc(NC(=O)c3ccncc3)n2)cc1 | 117% (inactive)
Nc1nc(-c2ccc(F)cc2)cc(-c2cnn(-c3ccccc3)n2)n1 | 102% (inactive)
CC(=O)CC(C)(C)c1ccc(Cl)cc1 | 107% (inactive)
Nc1c(C(=O)Nc2ccccc2Cl)sc2nc3c(cc12)CCCCCC3 | 43.9% (inactive)
O=C(Nc1ccc(Nc2cc(Nc3ccccc3)ncn2)cc1)Nc1cc(C(F)(F)F)ccc1F | 101% (inactive)
CCOC(=O)C(Cc1cc(I)c(O)c(I)c1)NC(=O)c1ccccc1 (configuration not stated) | 94.1% (inactive)
CC[C@H](Nc1cc(C)nc(N)n1)c1nc2cccc(NCc3ccc(C(=O)NO)cc3)c2c(=O)n1-c1ccccc1 | 29.8% (inactive)
C=C1CCC2C3(C)COC(c4cccc(Cl)c4)OC3CCC2(C)C1/C=C/C1=CCOC1=O (configuration not stated) | 78.1% (inactive)
CCN(CC)CC(O)CNc1c2ccc([N+](=O)[O-])cc2nc2cc(OC)c(OC)cc12 (configuration not stated) | -42.5% (active)
COc1cc(-c2c3sc(=O)[nH]c3nc3c2c(=O)[nH]n3C(C)C)cc2c1OCO2 | 114% (inactive)
O=S(=O)(Nc1ccc(F)c(Cl)c1)c1ccc(-c2cnc(C3CC3)o2)cc1 | 35.1% (inactive)
COc1ccc(/C=c2/c(=O)[nH]c3nc4sc(C)c(C)c4c(=O)n23)cc1 | 102% (inactive)
Fc1ccc(Cc2ccc(F)cc2)cc1 | 107% (inactive)
CC(C)c1c(C(=O)Nc2ccccc2)c(-c2ccccc2)c(-c2ccc(F)cc2)n1CC[C@@H]1CC=CC(=O)O1 | 31.6% (inactive)
COc1ccc2nc3cc(Cl)ccc3c(N3CCN(c4ccnc(N5CCN(C)CC5)n4)CC3)c2c1 | 87.2% (inactive)
COc1cc(NCCCCN=C(N)NC(N)=NC(C)C)c2ncccc2c1 | 100% (inactive)
CS(=O)CCCCCN=C=S (configuration not stated) | 8.97% (active)
O=C(CO[N+](=O)[O-])Nc1ccc(C(=O)/C=C/c2ccc3c(c2)OCO3)cc1 | 111% (inactive)

Compound | growth
O=C(CCN1CCOCC1)Nc1ccc(Cn2nnc3c2C(=O)c2nnn(Cc4ccc(NC(=O)CCN5CCOCC5)cc4)c2C3=O)cc1 | 95.4% (inactive)
O=C1Nc2ccccc2/C1=C/C(=N/c1nnc(-c2ccc(Cl)cc2)s1)c1ccccc1 | 75.9% (inactive)
Cc1ccc(SCN2CCN(c3cccc(Cl)c3)CC2)cc1 | 111% (inactive)
COc1ccccc1N1CCN(CCn2c(=O)c3c(c4ccccc4n3C)n(C)c2=O)CC1 | 93.6% (inactive)
CS(=O)(CCCCN=C=S)=NC(=O)c1c(F)c(F)c(F)c(F)c1F (configuration not stated) | 97.3% (inactive)
O=C(Cn1cc(CN2C(=O)c3ccccc3S2(=O)=O)nn1)Nc1ccc([N+](=O)[O-])cc1Cl | 73.5% (inactive)
c1ccc(-c2nc(N3CCOCC3)c3c4c(sc3n2)CCCCC4)nc1 | 32.9% (inactive)
O=[N+]([O-])c1c(F)cccc1Nc1cccc(F)c1 | 114% (inactive)
CC1(C)CC(=O)C(c2c(-c3ccccc3)[nH]c3[nH]c(=S)[nH]c(=O)c23)=C(O)C1 | 114% (inactive)
O=C([C@@H](COCc1ccccc1)N1C(=O)[C@@H](N2C(=O)OC[C@@H]2c2ccccc2)[C@H]1/C=C/c1ccccc1)N1CCC(CCN2CCCCC2)CC1 | 86.6% (inactive)
COc1cc(/C=N\NC(=O)CN2CCN(c3cc4c(cc3F)c(=O)c(C(=O)N/N=C/c3ccc(O)c(OC)c3)cn4C3CC3)CC2)ccc1O | 106% (inactive)
CC/C=C\C[C@H](O)C/C=C1/C(=O)C=C[C@@H]1C/C=C\CCCC(N)=O | 10.9% (inactive)
ClC1=C2NC=NC2n2c(nnc2-c2ccc(Cl)cc2)N1 (configuration not stated) | 105% (inactive)
COc1ccc(C(=O)c2sc3nc(-c4ccccc4OC)ccc3c2N)cc1OC | 107% (inactive)
CCN1CCN(Cc2ccc(NC(=O)Nc3nc4ccc(Oc5ccnc(C(=O)NC)c5)cc4s3)cc2C(F)(F)F)CC1 | -2.46% (active)
COc1ccc2nc3cc(Cl)ccc3c(N3CCN(c4nccc(NCc5ccccc5)n4)CC3)c2c1 | 98.1% (inactive)
C=C1CCC2C3(C)COC(c4ccc(SC)cc4)OC3CCC2(C)C1C/C=C1/C(=O)OCC1O (configuration not stated) | 96.3% (inactive)
O=c1[nH]c(-c2ccccn2)nc2sc3c(c12)CCCCC3 | 53% (inactive)
COc1ccc(C/C(C)=C(\c2ccc(Cl)cc2)c2ccc(OCCN3CCCCCC3)cc2)cc1 | 103% (inactive)

system: IGROV1 ovarian; experiment: as above; settings: 10 µM unless noted

Compound | growth
CC(C)(C)c1nn(-c2ccccc2)c2c1CC1(CN2Cc2ccc3c(c2)OCO3)C(=O)c2ccccc2C1=O | 96.6% (inactive)
COc1ccc(-c2cc(-c3ccc(N(C)C)cc3)nc(NC(=O)c3ccncc3)n2)cc1 | 95.2% (inactive)
Nc1nc(-c2ccc(F)cc2)cc(-c2cnn(-c3ccccc3)n2)n1 | 83.8% (inactive)
Nc1c(C(=O)Nc2ccccc2Cl)sc2nc3c(cc12)CCCCCC3 | 25.9% (inactive)
O=C(Nc1ccc(Nc2cc(Nc3ccccc3)ncn2)cc1)Nc1cc(C(F)(F)F)ccc1F | 90.3% (inactive)
CCOC(=O)C(Cc1cc(I)c(O)c(I)c1)NC(=O)c1ccccc1 (configuration not stated) | 99% (inactive)
CC[C@H](Nc1cc(C)nc(N)n1)c1nc2cccc(NCc3ccc(C(=O)NO)cc3)c2c(=O)n1-c1ccccc1 | -4.45% (active)
C=C1CCC2C3(C)COC(c4cccc(Cl)c4)OC3CCC2(C)C1/C=C/C1=CCOC1=O (configuration not stated) | 88.9% (inactive)
CCN(CC)CC(O)CNc1c2ccc([N+](=O)[O-])cc2nc2cc(OC)c(OC)cc12 (configuration not stated) | -39.9% (active)
COc1cc(-c2c3sc(=O)[nH]c3nc3c2c(=O)[nH]n3C(C)C)cc2c1OCO2 | 101% (inactive)
O=S(=O)(Nc1ccc(F)c(Cl)c1)c1ccc(-c2cnc(C3CC3)o2)cc1 | 27.3% (inactive)
COc1ccc(/C=c2/c(=O)[nH]c3nc4sc(C)c(C)c4c(=O)n23)cc1 | 97.8% (inactive)
CC(C)c1c(C(=O)Nc2ccccc2)c(-c2ccccc2)c(-c2ccc(F)cc2)n1CC[C@@H]1CC=CC(=O)O1 | -27.5% (active)
COc1ccc2nc3cc(Cl)ccc3c(N3CCN(c4ccnc(N5CCN(C)CC5)n4)CC3)c2c1 | 72.9% (inactive)
COc1cc(NCCCCN=C(N)NC(N)=NC(C)C)c2ncccc2c1 | -31.9% (active)
CS(=O)CCCCCN=C=S (configuration not stated) | 7.98% (active)
O=C(CO[N+](=O)[O-])Nc1ccc(C(=O)/C=C/c2ccc3c(c2)OCO3)cc1 | 48.3% (inactive)

Compound | growth
O=C(CCN1CCOCC1)Nc1ccc(Cn2nnc3c2C(=O)c2nnn(Cc4ccc(NC(=O)CCN5CCOCC5)cc4)c2C3=O)cc1 | -19.8% (active)
Cc1ccc(SCN2CCN(c3cccc(Cl)c3)CC2)cc1 | 80.4% (inactive)
COc1ccccc1N1CCN(CCn2c(=O)c3c(c4ccccc4n3C)n(C)c2=O)CC1 | 104% (inactive)
CS(=O)(CCCCN=C=S)=NC(=O)c1c(F)c(F)c(F)c(F)c1F (configuration not stated) | 106% (inactive)
O=C(Cn1cc(CN2C(=O)c3ccccc3S2(=O)=O)nn1)Nc1ccc([N+](=O)[O-])cc1Cl | 103% (inactive)
c1ccc(-c2nc(N3CCOCC3)c3c4c(sc3n2)CCCCC4)nc1 | 24% (inactive)
O=[N+]([O-])c1c(F)cccc1Nc1cccc(F)c1 | 117% (inactive)
CC1(C)CC(=O)C(c2c(-c3ccccc3)[nH]c3[nH]c(=S)[nH]c(=O)c23)=C(O)C1 | 132% (inactive)
O=C([C@@H](COCc1ccccc1)N1C(=O)[C@@H](N2C(=O)OC[C@@H]2c2ccccc2)[C@H]1/C=C/c1ccccc1)N1CCC(CCN2CCCCC2)CC1 | 84.1% (inactive)
COc1cc(/C=N\NC(=O)CN2CCN(c3cc4c(cc3F)c(=O)c(C(=O)N/N=C/c3ccc(O)c(OC)c3)cn4C3CC3)CC2)ccc1O | 63.7% (inactive)
CC/C=C\C[C@H](O)C/C=C1/C(=O)C=C[C@@H]1C/C=C\CCCC(N)=O | 10.4% (inactive)
ClC1=C2NC=NC2n2c(nnc2-c2ccc(Cl)cc2)N1 (configuration not stated) | 119% (inactive)
CCN1CCN(Cc2ccc(NC(=O)Nc3nc4ccc(Oc5ccnc(C(=O)NC)c5)cc4s3)cc2C(F)(F)F)CC1 | -12.2% (active)
COc1ccc2nc3cc(Cl)ccc3c(N3CCN(c4nccc(NCc5ccccc5)n4)CC3)c2c1 | 92% (inactive)
C=C1CCC2C3(C)COC(c4ccc(SC)cc4)OC3CCC2(C)C1C/C=C1/C(=O)OCC1O (configuration not stated) | 99.2% (inactive)
O=c1[nH]c(-c2ccccn2)nc2sc3c(c12)CCCCC3 | 45.1% (inactive)
COc1ccc(C/C(C)=C(\c2ccc(Cl)cc2)c2ccc(OCCN3CCCCCC3)cc2)cc1 | 78.1% (inactive)
